Luciferase inh – inhibitors of firefly (Photinus pyralis) luciferase | P08659 | AID 1347043 | 76,000 tested, 2.5% active | Potency, µM (top dose mostly 115 µM), most hits filed as inhibitors | purified P. pyralis luciferase, luminescence, biochemical; further: nearly all actives have a fitted effect of over 65% in size
Target sequence (P08659 whole entry, looked up): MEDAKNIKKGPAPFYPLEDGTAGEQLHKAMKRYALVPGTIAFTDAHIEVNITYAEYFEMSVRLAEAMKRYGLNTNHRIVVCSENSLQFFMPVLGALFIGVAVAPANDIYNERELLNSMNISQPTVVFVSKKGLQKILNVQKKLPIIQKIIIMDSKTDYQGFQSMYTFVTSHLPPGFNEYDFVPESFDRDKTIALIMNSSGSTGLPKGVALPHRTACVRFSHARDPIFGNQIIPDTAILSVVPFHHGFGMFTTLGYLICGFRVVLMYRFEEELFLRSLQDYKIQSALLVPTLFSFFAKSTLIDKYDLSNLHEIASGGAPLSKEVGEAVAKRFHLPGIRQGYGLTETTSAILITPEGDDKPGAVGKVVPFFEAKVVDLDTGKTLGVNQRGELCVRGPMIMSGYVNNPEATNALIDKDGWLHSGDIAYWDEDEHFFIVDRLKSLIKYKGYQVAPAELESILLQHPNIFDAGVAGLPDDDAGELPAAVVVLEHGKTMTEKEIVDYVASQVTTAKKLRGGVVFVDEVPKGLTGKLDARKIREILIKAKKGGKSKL
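Purified P. pyralis luciferase (10nM final) in 50mM Tris acetate pH 7.5, 10mM Mg acetate, 0.01% Tween-20, 0.05% BSA with 10uM D-luciferin and 10uM ATP. Compounds titrated qHTS. Luminescence imaged on CCD.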
HEK cytotox – kills HEK 293 cells | Potency, µM (titrated, usually from 115 µM), for inactives: at the highest dose activity change, negative = cytotoxicity, actives largely listed as inhibitors | HEK 293 viability, ATP luminescence (CellTiter-Glo), 48-72 h | 94,000 tested, 6.6% active; further: nearly all actives have a fitted effect of over 60% in size
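Luminescence from cellular ATP, measured with CellTiter-Glo, indicates HEK 293 viability. Cells plated at 250 cells/well are treated with compound for 48 or 72 hr at 37 degree Celsius before reagent addition.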
3T3 cytotox – kills NIH 3T3 cells; NIH 3T3 viability, CellTiter-Glo ATP luminescence, 48-72 h; Potency, µM (doses to about 96.7 µM), inactives show at the top dose activity change, negative = cytotoxicity, actives largely listed as inhibitors; 94,000 tested, 4.3% active; AID 1345082; further: nearly all actives have a fitted effect of over 55% in size
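Cytotoxicity is measured as loss of cellular ATP: NIH 3T3 cells (400/well) are exposed to compound for 48 or 72 hr at 37 °C, then CellTiter-Glo luminescence is imaged after 10 min at room temperature.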
hNpr1 antagonist – human Npr1 receptor antagonism | P16066 | HEK293 hNpr1 GloSensor cGMP, ANP-stimulated luminescence | Potency, µM (highest dose often 46.3 µM), without a hit: top-dose activity change, negative = inhibition, actives largely listed as inhibitors | 76,000 tested, 1.6% active; calls by dose curve; further: nearly all actives have a fitted effect of over 60% in size
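HEK293 cells stably expressing human Npr1 and cGMP GloSensor pGS-40F, loaded 2 h with 2% GloSensor reagent, given compound 30 min at room temperature. Luminescence read before and 20 min after 0.1 nM hNppA.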
* marks the source's active call; other numbers are inactive results; [ ] = another dose, or the depositor's remark. Only some compounds are listed: those with a hit (about 11% of all), similar ones and a draw of the others. Unless noted, the call rests on the fitted dose curve; in most records, active means well fitted curve in the direction sought with a large enough effect; inconclusive means small, poorly fitted or top-dose-only effect, or another doubt; inactive means no such curve, though single readings can be large; an effect the other way counts as inactive or inconclusive. On the % scale 0 is the no-effect control and ±100 the full control effect; potency means the concentration at half of the fitted maximal effect.

Screening O=C1NCC2(CCCN(Cc3cc(=O)c4cccc(F)c4[nH]3)C2)O1 (stereo not given) returned Luciferase inh inactive, HEK cytotox -9%, 3T3 cytotox inactive and hNpr1 antagonist 1%.
For CN1CCN(C(=O)Cc2c[nH]c3ncc(-c4cccc(OC(F)(F)F)c4)cc23)CC1 the results were Luciferase inh inactive, HEK cytotox inconclusive, 3T3 cytotox 79µM* and hNpr1 antagonist -1%[70.6 µM].
Screening Cn1nc(C2CCCCC2)cc1[C@H]1CN2CC[C@H]1C[C@@H]2CNC(=O)NCc1ccccc1 returned Luciferase inh inactive, HEK cytotox 79µM*, 3T3 cytotox inconclusive and hNpr1 antagonist 1%.
Screening CCCCCC(=O)N1C[C@H](C(=O)OCC)[C@H]2c3ccccc3N(CC3CC3)C(=O)[C@]21C returned HEK cytotox 32µM* and 3T3 cytotox inconclusive.
`C=C[C@H]1CN2CC[C@H]1C[C@@H]2CNCc1ccc(SC)cc1` gave Luciferase inh inactive, HEK cytotox 89µM*, 3T3 cytotox inconclusive and hNpr1 antagonist -5%[70.6 µM].
For O=C(Nc1ccccc1)Nc1ccc2n(c1=O)C[C@H]1C[C@@H]2CN(C(=O)c2cccs2)C1 the results were Luciferase inh 5.6µM*, HEK cytotox inconclusive, 3T3 cytotox inconclusive and hNpr1 antagonist -1%[70.6 µM].
CN(C)c1ccc(C(=O)NC[C@H]2C[C@@H]3CCN2C[C@@H]3CN2CCc3ccccc3C2)cc1 was read as Luciferase inh inactive, HEK cytotox 89µM*, 3T3 cytotox 32µM* and hNpr1 antagonist -26%[70.6 µM].
`Cc1nc(-c2ccccc2)cc([C@H]2CN3CC[C@H]2C[C@@H]3CNC(=O)NC(C)C)n1` gave Luciferase inh inactive, HEK cytotox inconclusive, 3T3 cytotox inconclusive and hNpr1 antagonist -7%[70.6 µM].
For Cc1nc(-c2ccccc2Br)cc([C@H]2CN3CC[C@H]2C[C@@H]3CNC(=O)c2ccc(C(C)(C)C)cc2)n1 the results were Luciferase inh inactive, HEK cytotox 10µM*, 3T3 cytotox 25µM* and hNpr1 antagonist -12%.
For Cc1nc(-c2cccs2)cc([C@H]2CN3CC[C@H]2C[C@@H]3CNC(=O)c2ccc(N(C)C)cc2)n1 the results were Luciferase inh inactive, HEK cytotox 35µM*, 3T3 cytotox 22µM* and hNpr1 antagonist 1%.
COc1cc2c(cc1OCc1ccc(Cl)cc1)N(Cc1ccccc1)CC21CCN(C(C)=O)CC1 was read as Luciferase inh inactive, HEK cytotox inconclusive, 3T3 cytotox inconclusive and hNpr1 antagonist -21%.
COc1cc2c(cc1OCC1CCCC1)N([S+](=O)([O-])c1cccc(C(F)(F)F)c1)CC21CCN(CC(=O)O)CC1 was read as Luciferase inh inactive, HEK cytotox 45µM*, 3T3 cytotox 40µM* and hNpr1 antagonist 2%.
CC(C)c1ccc(NC(=O)OC[C@H]2C[C@@H]3CCN2C[C@@H]3c2cc(C3CCCCC3)nn2C)cc1 was read as Luciferase inh inactive, HEK cytotox 14µM*, 3T3 cytotox 22µM* and hNpr1 antagonist -19%.
O=S(=O)(NC[C@H]1C[C@@H]2CCN1C[C@@H]2CN1CCN(c2ncccn2)CC1)c1ccccc1 was read as Luciferase inh inactive, HEK cytotox inactive, 3T3 cytotox inactive and hNpr1 antagonist 5%.
Screening O=C1Nc2ccccc2C12CCN(Cc1cccnc1)C2 (stereo not given) returned Luciferase inh inactive, HEK cytotox -17%[172 µM], 3T3 cytotox -19%[138 µM] and hNpr1 antagonist 0%[70.6 µM].
For Cc1nc(-c2cccs2)cc([C@H]2CN3CC[C@H]2C[C@@H]3COC(=O)Nc2cccc(C(F)(F)F)c2)n1 the results were Luciferase inh inactive, HEK cytotox 11µM*, 3T3 cytotox inconclusive and hNpr1 antagonist inconclusive.
`O=C(NCc1ccc2c(c1)OCO2)[C@H]1CN2CCC1C[C@@H]2Cn1cc(-c2cccc(O)c2)nn1` (stereo not given in full) gave Luciferase inh inactive, HEK cytotox inconclusive, 3T3 cytotox -11% and hNpr1 antagonist 0%.
Cc1ccccc1-c1ccc2n(c1=O)C[C@H]1C[C@@H]2CN(C(=O)CCC(=O)O)C1 was read as Luciferase inh inactive, HEK cytotox -9%[172 µM], 3T3 cytotox 1%[174 µM] and hNpr1 antagonist 3%[70.6 µM].
`COc1cc2c(cc1OCc1ccccc1)N(C(=O)c1ccn(C)n1)CC21CCN(C)CC1` gave Luciferase inh inactive, HEK cytotox -21%, 3T3 cytotox inconclusive and hNpr1 antagonist 3%.
FC(F)(F)CN1C2CCC1CN(c1cncc(Br)c1)C2 was read as HEK cytotox -3% and 3T3 cytotox -11%.
`O=C(c1ccc2c(c1)OCO2)N1[C@H]2CC[C@@H]1c1cnc(-c3ccc(F)cc3)nc1C2` gave Luciferase inh inactive, HEK cytotox 45µM*, 3T3 cytotox inconclusive and hNpr1 antagonist -11%.
O=S(=O)(NC[C@H]1C[C@@H]2CCN1C[C@@H]2CN1CCC(Cc2ccccc2)CC1)c1ccc(Cl)cc1 was read as Luciferase inh inactive, HEK cytotox 7.1µM*, 3T3 cytotox 14µM* and hNpr1 antagonist -3%.
Screening CC[C@H]1CN2CC[C@H]1C[C@@H]2CNC(=O)Nc1cc(OC)cc(OC)c1 returned Luciferase inh inactive, HEK cytotox -40%[172 µM], 3T3 cytotox inconclusive and hNpr1 antagonist 2%[70.6 µM].
O=C(O)CCCC(=O)N1C[C@@H]2C[C@H](C1)c1ccc(-c3ccc(Cl)cc3)c(=O)n1C2 was read as Luciferase inh inactive, HEK cytotox -2%[172 µM], 3T3 cytotox inactive and hNpr1 antagonist 6%[70.6 µM].
COc1ccc(CC(=O)N2[C@H]3CC[C@@H]2c2cnc(-c4ccccc4)nc2C3)cc1OC was read as Luciferase inh inactive, HEK cytotox inconclusive, 3T3 cytotox -21% and hNpr1 antagonist 3%.
For O[C@H]1[C@H](NCc2ccccn2)[C@H]2CO[C@H](O2)[C@@H]1N1CCCC1 the results were Luciferase inh inactive, HEK cytotox 4%[172 µM], 3T3 cytotox inactive and hNpr1 antagonist 6%[70.6 µM].
`CC(C)CN1Cc2ccccc2-n2ccnc2C12CCN(C(=O)c1cccc(F)c1)CC2` gave Luciferase inh inactive, HEK cytotox 35µM*, 3T3 cytotox inconclusive and hNpr1 antagonist -18%.
O=C(c1ccccc1)N1C[C@@H]2C[C@H](C1)c1ccc(NS(=O)(=O)c3cccs3)c(=O)n1C2 was read as Luciferase inh inactive, HEK cytotox inactive, 3T3 cytotox 4% and hNpr1 antagonist 3%.
`Cc1cccc([C@H]2C[C@@H](O)[C@@H](O)[C@@H]2NCC2CCCC2)c1` gave Luciferase inh inactive, HEK cytotox 50µM*, 3T3 cytotox 89µM* and hNpr1 antagonist -28%[70.6 µM].
CCCSc1ncc(CN2CCCC3(CCNC3)C2)cn1 (stereo not given) was read as Luciferase inh inactive, HEK cytotox -16%, 3T3 cytotox -27% and hNpr1 antagonist 8%.
CCCNC(=O)OC[C@H]1C[C@@H]2CCN1C[C@@H]2c1cc(-c2ccc(F)cc2)nc(C)n1 was read as Luciferase inh inactive, HEK cytotox inconclusive, 3T3 cytotox inconclusive and hNpr1 antagonist -1%[70.6 µM].
